# This is a sample that favours compounds with a hit; in the whole collection about 2.6% have one here.
# Rce1 inhib = yeast Ras-converting enzyme inhibition | yeast membranes, quenched prenylated peptide cleavage fluorescence | 290,000 compounds, 0.27% hits | calls only;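 active = fall in fluorescence gain of 50% or more versus controls, with final raw signal at or below 3038400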;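 note: plate controls were neutral control wells for no effect and wells lacking membranes for full effect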
# Target sequence (Q03530 whole entry, looked up): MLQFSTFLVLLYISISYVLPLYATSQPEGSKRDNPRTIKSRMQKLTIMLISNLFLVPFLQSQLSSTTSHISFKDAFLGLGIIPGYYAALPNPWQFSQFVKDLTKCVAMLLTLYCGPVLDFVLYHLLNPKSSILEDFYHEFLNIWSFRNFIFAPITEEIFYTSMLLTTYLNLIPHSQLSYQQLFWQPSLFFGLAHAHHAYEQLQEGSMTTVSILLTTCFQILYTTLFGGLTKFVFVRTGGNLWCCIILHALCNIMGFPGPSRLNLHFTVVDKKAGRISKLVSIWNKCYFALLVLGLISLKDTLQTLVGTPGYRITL
# M18AAP inhibitor = blocks P. falciparum M18 aspartyl aminopeptidase. 290,000 compounds, 1.2% hits. recombinant PfM18AAP, H-Glu-NHMec fluorogenic cleavage. inhibition, % at 7.35 µM;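 active = inhibition above the campaign mean inhibition over all tested compounds plus 3 SD, cut at about 28% in these data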;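 note: 0% = plate median of test compound wells and 100% = 2 mM ZnCl2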
# ABHD5 PLIN5 PPI = blocks binding of human ABHD5 to perilipin-5 | AID 602281 | Split G. princeps luciferase complementation, luminescence, 4 h | 360,000 compounds, 0.78% hits | Q00G26+Q8WTS1 | inhibition, % at 4 µM;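 active = inhibition above the mean inhibition across every tested compound plus 3 SD, cut at about 22% in these data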;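 note: 0% = DMSO only wells and the 100% control is not disclosed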
# Exocytosis inh = blocks lytic granule exocytosis; TALL-104 LAMP-1 surface exposure, flow cytometry; cells stimulated with thapsigargin and PMA; inhibition, % at 10 µM; 360,000 compounds, 0.66% hits;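 active = inhibition above about 55%, limit read from the data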
# Platelet DG rel = modulates dense granule release in human platelets; human platelet-rich plasma, SFLLRN dense granule ATP release, luminescence; inhibition, %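 (compounds screened at 7.5 µM in platelet-rich plasma)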; 300,000 compounds, 0.22% hits;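 active = mean replicate score, as percent of positive control, at or above 50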
# ABHD5 PLIN5 conf = confirmation of human ABHD5-PLIN5 interaction inhibitors; shares compounds with ABHD5 PLIN5 PPI; biochemical ABHD5-PLIN5 interaction, luminescence; inhibition, % at 4 µM; 2,200 compounds, 67% hits; in the data active = inhibition above about 23%;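 note: 0% = DMSO vehicle wells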
# HNF4 split-luc = counter-screen for ABHD5-PLIN5 inhibitors: HNF4 split-luciferase; shares compounds with ABHD5 PLIN5 PPI; HNF4 dimerization, luminescence, biochemical; inhibition, % at 4 µM; 2,200 compounds, 77% hits;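 active = mean inhibition across replicate wells exceeding the computed hit threshold, cut at about 13% in these data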;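 note: light from luciferase halves that rejoin when HNF4 fusion proteins dimerize; 0% = DMSO only wells and the 100% control is not given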
# The depositor's hits bear a star; i = inactive; . = not tested or not shown.
SMILES,Rce1 inhib,M18AAP inhibitor,ABHD5 PLIN5 PPI,Exocytosis inh,Platelet DG rel,ABHD5 PLIN5 conf,HNF4 split-luc
OCC1(Cc2cccc(F)c2)CCN(Cc2cccc3nccnc23)CC1,i,-2,0,4,-6,.,.
O=C(Cn1nc(C(F)(F)F)c2c1CCC2)NCc1ccc(Cl)cc1,i,7,-3,-3,1,.,.
O=C1C(O)=CC(=C(c2ccccc2)c2ccccc2)c2ccccc21,.,.,97*,-57,.,18,88*
CN(C)c1ccc(/C=C/c2ccc3ccccc3[n+]2C)cc1,i,4,29*,6,9,23*,30*
COc1cc(-c2nc3cnccn3c2Nc2ccc3c(c2)OCCO3)ccc1O,i,28,8,1,0,.,.
CCc1nc(SCC(=O)Nc2nnc(C(C)C)s2)n[nH]1,.,.,0,-2,.,.,.
COc1ccc(CC(N)c2csc(Nc3cnccn3)n2)cc1 (stereo not given),.,.,0,0,.,.,.
CN(C)C(=O)COC(=O)/C=C/c1cn(-c2ccccc2)nc1-c1cccs1,i,-9,2,-1,5,.,.
O=C(NC(=S)N1CCN(C(c2ccccc2)c2ccccc2)CC1)c1ccc(S(=O)(=O)N2CCOCC2)cc1,i,-6,-2,6,-5,.,.
S=C(c1ccc(Cl)cc1)N1CCN(Cc2ccccc2)CC1,i,-10,-3,0,0,.,.
COc1ccccc1NS(=O)(=O)c1cccc(C(=O)N/N=C(/C)c2ccc(-n3ccnc3)cc2)c1,.,.,-10,-1,.,.,.
CC(=O)NS(=O)(=O)c1ccc(NC(=O)/C=C/c2ccc(C)o2)cc1,i,-16,28*,0,-3,50*,62*
COC(=O)CN1C(=O)N/C(=C/c2ccc(C)o2)C1=O,i,12,25*,6,-4,14,49*
CC(=C/c1ccco1)/C=N/N1CCN(c2ccccc2)CC1,i,0,-5,5,35,.,.
O=C(COC(=O)Cc1cccc(C(F)(F)F)c1)Nc1cccc2ccccc12,i,1,-5,-3,14,.,.
CC(=O)Oc1ccc(-c2csc(Nc3cccc(C)n3)n2)cc1,i,10,-11,0,-2,.,.
CC(=O)N1CCN(c2nc(-c3ccco3)c3c(c2C#N)CC(C)(C)SC3)CC1,i,2,35*,-2,-18,21,18*
O=C(c1cc2c(ccc3ccccc32)oc1=O)N1CCCC1,i,-4,1,-2,0,.,.
Cn1cc(CN(CCCN2CCOCC2)C(=S)Nc2cccc(Cl)c2)c2ccccc21,i,-4,25*,50,7,11,-1
CCN(CC)CCNC(=O)c1ccc(NC(=O)c2cn(-c3ccccc3)nc2-c2cccs2)cc1,i,0,35*,37,4,18,-5
O=C1C=C(C2OC(CO)C(O)C2O)C(=O)N1 (stereo not given),.,.,68*,-1,.,48*,104*
COc1cccc(/C=N/Nc2ncnc(Cl)c2N)c1O,i,27,5,-4,0,.,.
Cc1cccc(C)c1NC(=O)N1CCC(n2cnc3ccccc32)CC1,i,-9,0,1,8,.,.
COc1ccc(S(=O)(=O)NCC2CCCO2)cc1NC(=O)c1ccccc1 (stereo not given),i,6,-3,10,-5,.,.
Cc1nnnn1/C(=C\c1ccccc1)C(=O)OCC(=O)Nc1ccc(Cl)cc1F,i,.,68*,-1,-7,92*,85*
SMILES,Rce1 inhib,M18AAP inhibitor,ABHD5 PLIN5 PPI,Exocytosis inh,Platelet DG rel,ABHD5 PLIN5 conf,HNF4 split-luc
O=c1[nH]c(/C=C/c2ccccc2)c([N+](=O)[O-])c(=O)[nH]1,i,4,27*,0,-2,73*,62*
O=C(Nc1cccc(F)c1)Nc1ccc2c(c1)OCO2,i,-9,6,-2,11,.,.
FC(F)(F)c1ccc(-n2ccnc2)nc1,i,-5,6,-3,0,.,.
CCN1C/C(=C/c2ccc(OC)c(O)c2)C(=O)/C(=C/c2ccc(OC)c(O)c2)C1,i,13,42*,0,-1,51*,30*
C=C1C(=O)O[C@H]2[C@H]1[C@H](OC(=O)/C(C)=C\C)C[C@]1(CO1)[C@@H]1[C@H](OC(C)=O)C=C(C)[C@]21O,.,.,25*,5,.,46*,40*
Cc1nc([N+](=O)[O-])c(Br)n1CC(=O)c1ccc(Cl)cc1,i,-1,27*,2,0,31*,26*
CC(CCc1ccco1)NC(=O)CCc1nnc2ccc(NCc3ccccc3Cl)nn12 (stereo not given),i,5,43*,0,-6,40*,.
O=C(CN1CCN(S(=O)(=O)c2ccc(Cl)cc2)CC1)NCc1cccs1,i,.,10,0,-9,.,.
NS(=O)(=O)c1ccc(NC(=S)NC(=O)c2ccco2)cc1,i,12,-4,-6,-17,.,.
Brc1ccc2nc(-c3ccco3)c(Cc3ccsc3)n2c1,.,.,75*,50,.,49*,91*
CCc1ccc(/C=C/C(=O)c2cc(Br)ccc(=O)c2O)cc1,i,60*,30*,15,11,61*,46*
O=C(OCc1ccc(F)cc1)c1ccc2c(c1)-c1ccccc1C2=O,i,6,1,-3,-2,.,.
O=C(Nc1ccc(Cl)cc1)Nc1ccccn1,i,1,16,-8,1,.,.
Cc1ccc2sc(N(CCCN(C)C)C(=O)c3ccc(Br)s3)nc2c1C,i,8,27*,14,-19,16,3
CN1CCN(C(=S)NC(=O)c2ccc(C(C)(C)C)cc2)CC1,i,4,-3,1,-4,.,.
CCOC(=O)c1ccc2ncc(C(=O)OCC)c(NCc3ccco3)c2c1,i,11,9,-1,-7,.,.
CN(C)CCC(=O)N1C/C(=C/c2ccccc2)C(=O)/C(=C\c2ccccc2)C1,.,.,96*,68*,.,103*,106*
COc1ccc(NC(=O)C(c2cccc3ccccc23)n2c(=O)c(-c3ccco3)nc3ccccc32)cc1 (stereo not given),.,.,26*,3,.,23*,3
